Experimental data: the OligoGym collection

What follows are sequences tested against FAM117A (assay: pooled miR-30 sensor sort-seq; sequence = guide strand). Details: shRNA.
Also: reference of the scale not given here.

Sequence	sensor-assay potency score (higher = more potent)
TGTAGCTATGATTAGGTCGAGG	-1.12
AACTCGAACATTAACATTCTTC	-0.482
TATACAAACTTCAAACAGCTGC	-0.329
TACACACTGACTTTTCTGGGGC	0.0109
TTGAAATGGACTTTGTTCTTGT	1.01
AAATAGAGTCTCTACATCGATA	-1.34
TCACCTTCTAGCTCTTGCCAGG	-1.11
TTTTCTAATCCATCCAGCCCTG	-0.672
TTCTTCAAACACACGCACTTTC	-0.795
TTAACATTCTTCAATTTTGTGT	-0.138
TTGTCATTGGTGCAGCAGGTGA	-1.77

Each sequence was assayed against FAM127A in the same assay as above. Details: shRNA.

Sequence	sensor-assay potency score (higher = more potent)
TCGGTATCGCCGTCAAACGTCT	-1.19
ATTGAGGAGGGGGCTCTCCTTC	-1.52
TCGCTGGAGAACGTGTTCTCGT	-1.32
ATCGCCGTCAAACGTCTCGGGA	-1.14
TCGCCGTCAAACGTCTCGGGAA	-1.08
ATCTCGGCCAGAAAGCCCCGGT	-0.915
TATCGCCGTCAAACGTCTCGGG	-0.476
TTCATCTCGGCCAGAAAGCCCC	-0.891
TCGGTCGGTATCGCCGTCAAAC	-1.87
AAAGACTCGCTTCATCTCGGCC	-1.07
TGTAGGAGCCCGTCTGCACGAT	-1.04

The sequences below were run against FAM134A in the same assay as above. Details: shRNA.

Sequence	sensor-assay potency score (higher = more potent)
TTCTTGGTCTGACTGTACCAGA	-0.779
AAGAGTGTAACTACTGGCCTGA	0.464
TATTTTTCAAGTCAACACCTGC	-0.352
TTTCTTCACATCCACCACTGGG	-0.774
TACCAGAGAATGGATGTCGGGC	-0.337
TGAATCTGGAAGGTGAGCCAGC	-0.0919
TTCAAGTCAACACCTGCACAGA	-0.356
TACACAGACTACAGTGACCTAA	-0.201
TTGGCTTCTGCCTTCATGCTGT	0.471
TTCTTCACATCCACCACTGGGG	-0.152
AACAGCAACACTCCTAGCCAGG	-1.64
TAAGAGTGTAACTACTGGCCTG	-0.0872

The sequences below were run against FAM151A in the same assay as above. Details: shRNA.

Sequence	sensor-assay potency score (higher = more potent)
AAAGATGTCATAGTAGACTTGG	0.264
TTTGCCTTCCTCTGTCAGCTGC	0.237
TGTCATAGTAGACTTGGTGGAC	0.221
ATGACCACCACAGACACACAGG	-1.21
TTCTACATTGACGTCAGCCTCC	-0.0868
TAGACTTGGTGGACAGCAGTGT	0.813
